High-throughput results as filed in PubChem.
A selection: hits, their analogues and other compounds. The true share with any hit is near 3.3%.
TLR4 MyD88 comp = blocks binding of human TLR4 to MyD88; O00206+Q99836; 200,000 tested, 0.18% active; inhibition, % at 8.4 µM; HeLa CL3-4 TLR4/MyD88 BLA complementation, FRET ratio; in the data active means inhibition above about 25%
TLR9-MyD88 inh = TLR9-MyD88 interaction inhibition; Q9NR96+Q99836; CHO BLA complementation TLR9-MyD88, CCF4 FRET ratio; inhibition, % at 4.98 µM; 340,000 tested, 0.21% active;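 active means inhibition above the mean over all tested compounds plus 3 SD, cut at about 21% in these data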
Target sequence (Q99836 whole entry, looked up): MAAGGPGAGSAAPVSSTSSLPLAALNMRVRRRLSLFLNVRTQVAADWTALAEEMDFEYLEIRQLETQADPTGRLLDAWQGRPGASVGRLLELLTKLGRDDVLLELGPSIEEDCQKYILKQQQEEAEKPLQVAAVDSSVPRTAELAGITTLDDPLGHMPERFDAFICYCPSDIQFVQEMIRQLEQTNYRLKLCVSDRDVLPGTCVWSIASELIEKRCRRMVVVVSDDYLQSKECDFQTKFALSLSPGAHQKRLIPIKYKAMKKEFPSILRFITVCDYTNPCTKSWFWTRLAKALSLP
Target sequence (Q9NR96 whole entry, looked up): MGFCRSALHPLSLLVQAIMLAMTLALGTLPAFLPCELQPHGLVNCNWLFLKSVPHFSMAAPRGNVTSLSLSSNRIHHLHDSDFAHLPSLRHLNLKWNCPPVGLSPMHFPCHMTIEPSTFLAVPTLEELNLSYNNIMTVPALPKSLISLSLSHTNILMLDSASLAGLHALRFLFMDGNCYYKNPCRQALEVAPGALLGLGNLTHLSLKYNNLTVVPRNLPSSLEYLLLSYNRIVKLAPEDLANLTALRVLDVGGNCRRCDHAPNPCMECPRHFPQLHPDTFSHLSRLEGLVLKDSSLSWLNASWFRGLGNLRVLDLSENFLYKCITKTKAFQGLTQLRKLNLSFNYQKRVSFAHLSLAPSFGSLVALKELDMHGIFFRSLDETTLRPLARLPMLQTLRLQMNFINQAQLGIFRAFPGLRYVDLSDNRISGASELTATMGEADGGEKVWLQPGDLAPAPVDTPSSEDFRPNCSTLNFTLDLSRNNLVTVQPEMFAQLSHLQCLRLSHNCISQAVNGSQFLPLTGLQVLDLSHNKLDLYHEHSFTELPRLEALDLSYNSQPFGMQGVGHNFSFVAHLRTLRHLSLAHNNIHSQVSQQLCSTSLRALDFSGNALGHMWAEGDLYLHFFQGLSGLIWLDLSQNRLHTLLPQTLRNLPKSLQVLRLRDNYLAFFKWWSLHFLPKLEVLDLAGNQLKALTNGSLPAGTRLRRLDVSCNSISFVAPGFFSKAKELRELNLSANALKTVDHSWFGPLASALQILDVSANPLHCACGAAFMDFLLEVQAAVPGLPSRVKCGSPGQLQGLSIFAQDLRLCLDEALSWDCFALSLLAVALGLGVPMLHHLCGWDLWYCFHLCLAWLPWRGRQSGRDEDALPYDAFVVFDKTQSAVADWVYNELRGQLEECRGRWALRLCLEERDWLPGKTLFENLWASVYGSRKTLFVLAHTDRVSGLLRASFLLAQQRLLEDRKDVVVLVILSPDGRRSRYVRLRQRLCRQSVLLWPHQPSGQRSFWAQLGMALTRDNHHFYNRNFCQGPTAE
rCAG RNA binder = molecules binding r(CAG) RNA repeats. r(CAG) RNA repeat, TO-PRO-1 dye displacement fluorescence. inhibition, % at 3 µM. 370,000 tested, 1.3% active;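 active means inhibition above the plate cutoff, the mean of all test compounds on that plate plus 3 SD, cut at about 35% in these data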;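 further: higher means more dye released from RNA so lower well fluorescence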
NOD2 RIPK2 PPI = inhibitors of human NOD2-RIPK2 interaction | O43353 | CHO BLA complementation NOD2-RIPK2, CCF4 ratio | inhibition, % at 4.98 µM | 360,000 tested, 0.38% active | AID 624267; in the data active means inhibition above about 21%
ABHD5-PLIN5 inh = inhibitors of human ABHD5-perilipin-5 interaction | Split G. princeps luciferase complementation, luminescence, 4 h | inhibition, % at 4 µM | 360,000 tested, 0.78% active;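 active means inhibition above the mean inhibition across every tested compound plus 3 SD, cut at about 22% in these data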
PRMT1 FP inh = PRMT1 (human) inhibition, primary screen; 370,000 tested, 1.3% active; recombinant PRMT1, activity-based probe fluorescence polarization; inhibition, % at 2.79 µM; Q99873;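 active means inhibition above about 21% made by adding two undisclosed values, limit read from the data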
ABHD5-PLIN5 conf = ABHD5-PLIN5 interaction inhibition, confirmed; shares compounds with ABHD5-PLIN5 inh; biochemical ABHD5-PLIN5 interaction, luminescence; inhibition, % at 4 µM; 2,200 tested, 67% active; in the data active means inhibition above about 23%
HNF4 counter = counter-screen for ABHD5-PLIN5 inhibitors: HNF4 split-luciferase; shares compounds with ABHD5-PLIN5 inh; HNF4 dimerization, luminescence, biochemical; inhibition, % at 4 µM; 2,200 tested, 77% active; AID 651674;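 active means mean inhibition across replicate wells exceeding the computed hit threshold, cut at about 13% in these data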;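 further: light from luciferase halves that rejoin when HNF4 fusion proteins dimerize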
NOD2-RIPK2 conf = confirmation of human NOD2-RIPK2 interaction inhibitors; shares compounds with NOD2 RIPK2 PPI; inhibition, % at 4.98 µM; CHO cells, NOD2-RIPK2 BLA complementation, CCF4 FRET; 1,200 tested, 70% active;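 active means mean inhibition across replicates above a set limit taken from the earlier primary screen, cut at about 21% in these data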
NOD2 BLA counter = NOD2-RIPK2 counterscreen BLA reporter activity. CHO BLA reporter, CCF4 FRET ratio. AID 624371. inhibition, % at 4.98 µM. shares compounds with NOD2 RIPK2 PPI. 1,200 tested, 57% active;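 active means mean inhibition above the low-control mean inhibition plus three low-control SD, cut at about 11% in these data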
A number is an active result.

Cc1cccc(CS(=O)(=O)c2ncc(Cl)c(C(=O)NCc3ccccc3)n2)c1 was read as TLR9-MyD88 inh inactive, rCAG RNA binder inactive, NOD2 RIPK2 PPI 57, ABHD5-PLIN5 inh 34, PRMT1 FP inh 24, ABHD5-PLIN5 conf 92, HNF4 counter 106, NOD2-RIPK2 conf 69 and NOD2 BLA counter 15.
`Oc1ccccc1CNc1cnc2ccccc2c1` gave TLR4 MyD88 comp inactive, TLR9-MyD88 inh inactive, rCAG RNA binder inactive, NOD2 RIPK2 PPI inactive, ABHD5-PLIN5 inh inactive and PRMT1 FP inh inactive.
Screening Cc1ccc(C(=O)c2c(C)oc3c2C(=O)C(=O)c2ccccc2-3)cc1 returned TLR4 MyD88 comp inactive, TLR9-MyD88 inh inactive, NOD2 RIPK2 PPI 24, ABHD5-PLIN5 inh 51, ABHD5-PLIN5 conf 84, HNF4 counter 60, NOD2-RIPK2 conf 24 and NOD2 BLA counter inactive.
Screening Cc1ccc(S(=O)(=O)N2CCCCC2)cc1NC(=O)Cn1ncc(Cl)c(Cl)c1=O returned TLR9-MyD88 inh inactive, rCAG RNA binder inactive, NOD2 RIPK2 PPI 44, ABHD5-PLIN5 inh 26, PRMT1 FP inh inactive, ABHD5-PLIN5 conf 23, HNF4 counter 14, NOD2-RIPK2 conf 45 and NOD2 BLA counter 12.
O=C(C=C=Nc1ccccc1)C(=O)N=C=Cc1ccccc1 was read as TLR9-MyD88 inh inactive, rCAG RNA binder inactive, NOD2 RIPK2 PPI 28, ABHD5-PLIN5 inh 73, PRMT1 FP inh inactive, ABHD5-PLIN5 conf 96, HNF4 counter 99, NOD2-RIPK2 conf inactive and NOD2 BLA counter inactive.
C[C@@H]1CN(S(=O)(=O)C(C)(C)C)[C@H](CCO)/C1=C\CCO was read as rCAG RNA binder inactive and PRMT1 FP inh inactive.
For CC(=O)OC[C@]12CC[C@H]3[C@@](C)(CC[C@H]4C(C)(C)CCC[C@]34C)[C@@H]1CC(C1=CC(=O)OC1O)O2 (some centres undefined) the results were rCAG RNA binder inactive, NOD2 RIPK2 PPI 46, ABHD5-PLIN5 inh 100, PRMT1 FP inh inactive, ABHD5-PLIN5 conf 103, HNF4 counter 103, NOD2-RIPK2 conf 49 and NOD2 BLA counter 21.
For O=C(CN(c1cc(Cl)ccc1Cl)S(=O)(=O)c1ccccc1)N1CCOCC1 the results were TLR9-MyD88 inh inactive, rCAG RNA binder inactive, NOD2 RIPK2 PPI inactive, ABHD5-PLIN5 inh inactive and PRMT1 FP inh inactive.
COc1ccc(/C=N/c2c(-c3ccc(OC)cc3)nc3n2CCS3)cc1 was read as TLR4 MyD88 comp inactive, TLR9-MyD88 inh inactive, rCAG RNA binder inactive, NOD2 RIPK2 PPI inactive, ABHD5-PLIN5 inh inactive and PRMT1 FP inh inactive.
For Cc1ccc2c(c1)Sc1ccccc1CC2=O the results were TLR4 MyD88 comp inactive, TLR9-MyD88 inh inactive, rCAG RNA binder inactive, NOD2 RIPK2 PPI inactive, ABHD5-PLIN5 inh inactive and PRMT1 FP inh inactive.
Screening COc1ccc(C(=O)C(CN2CCOCC2)c2ccccc2)cc1F (centres undefined) returned TLR4 MyD88 comp inactive, TLR9-MyD88 inh inactive, rCAG RNA binder inactive, NOD2 RIPK2 PPI 58, ABHD5-PLIN5 inh 24, PRMT1 FP inh inactive, ABHD5-PLIN5 conf inactive, HNF4 counter 63, NOD2-RIPK2 conf inactive and NOD2 BLA counter inactive.
O=C1C=CC(O)(c2cc(=O)c3c(O)cc(O)cc3o2)C=C1 was read as TLR4 MyD88 comp inactive, TLR9-MyD88 inh inactive, rCAG RNA binder inactive, NOD2 RIPK2 PPI 30, ABHD5-PLIN5 inh 89, PRMT1 FP inh inactive, ABHD5-PLIN5 conf 101, HNF4 counter 106, NOD2-RIPK2 conf inactive and NOD2 BLA counter 18.
CCN(CC(=O)Nc1c(F)cccc1F)C(=O)c1ccc(C)c(S(=O)(=O)N2CCCCC2)c1 was read as TLR9-MyD88 inh inactive, NOD2 RIPK2 PPI inactive and ABHD5-PLIN5 inh inactive.
`O=C1/C(=C/c2ccccc2)CN(C(=O)CCN2CCOCC2)C/C1=C\c1ccccc1` gave TLR9-MyD88 inh inactive, rCAG RNA binder inactive, NOD2 RIPK2 PPI 27, ABHD5-PLIN5 inh 99, PRMT1 FP inh inactive, ABHD5-PLIN5 conf 103, HNF4 counter 105, NOD2-RIPK2 conf 31 and NOD2 BLA counter inactive.
Screening O=C1C(F)=CC(COC(c2ccccc2)(c2ccccc2)c2ccccc2)OC1n1cc(F)c(=O)[nH]c1=O (centres undefined) returned TLR9-MyD88 inh inactive, rCAG RNA binder inactive, NOD2 RIPK2 PPI 30, ABHD5-PLIN5 inh 42, PRMT1 FP inh inactive, ABHD5-PLIN5 conf 101, HNF4 counter 97, NOD2-RIPK2 conf 58 and NOD2 BLA counter 24.
For O=C1C=C(c2ccccc2)C(=O)N1Nc1ccccc1 the results were TLR4 MyD88 comp inactive, TLR9-MyD88 inh inactive, rCAG RNA binder inactive, NOD2 RIPK2 PPI 49, ABHD5-PLIN5 inh 86, PRMT1 FP inh 22, ABHD5-PLIN5 conf 100, HNF4 counter 107, NOD2-RIPK2 conf 78 and NOD2 BLA counter inactive.
`CC/C(=N\NC(=O)CNC(=O)/C=C/c1ccc(OC)cc1)c1ccccc1` gave TLR9-MyD88 inh inactive, rCAG RNA binder inactive, NOD2 RIPK2 PPI inactive, ABHD5-PLIN5 inh inactive and PRMT1 FP inh inactive.
Screening COc1ccc(C2=CC(=O)N(Nc3ccccc3)C2=O)cc1 returned TLR4 MyD88 comp inactive, rCAG RNA binder inactive, NOD2 RIPK2 PPI 42, ABHD5-PLIN5 inh 88, PRMT1 FP inh inactive, ABHD5-PLIN5 conf 86, HNF4 counter 88, NOD2-RIPK2 conf 55 and NOD2 BLA counter inactive.
For COc1ccc(/C=C2\CN(Cc3ccccc3)C/C(=C\c3ccc(OC)c(O)c3)C2=O)cc1O the results were TLR9-MyD88 inh inactive, rCAG RNA binder inactive, NOD2 RIPK2 PPI 26, ABHD5-PLIN5 inh 72, PRMT1 FP inh inactive, ABHD5-PLIN5 conf 93, HNF4 counter 86, NOD2-RIPK2 conf 27 and NOD2 BLA counter inactive.
Screening COc1ccc(NC(=O)CCc2nnc3ccc(NCc4ccco4)nn23)cc1 returned TLR9-MyD88 inh inactive, rCAG RNA binder inactive, NOD2 RIPK2 PPI inactive, ABHD5-PLIN5 inh inactive and PRMT1 FP inh inactive.
Screening C/C(=N/Nc1cc(-c2ccccc2)nc(-c2ccccc2)n1)c1ccc(O)cc1 returned TLR4 MyD88 comp inactive, TLR9-MyD88 inh inactive, rCAG RNA binder inactive, NOD2 RIPK2 PPI inactive, ABHD5-PLIN5 inh inactive and PRMT1 FP inh inactive.
`CN(C(=O)CSc1ccc2c(c1)OCCO2)c1ccccc1` gave TLR9-MyD88 inh inactive, rCAG RNA binder inactive, NOD2 RIPK2 PPI inactive, ABHD5-PLIN5 inh inactive and PRMT1 FP inh inactive.
